Results on 53 compounds are retold here after PubChem BioAssay AID504327 (National Center for Advancing Translational Sciences (NCATS), 2011).

Molecules are shown by their SMILES. Where “and” joins values, the source holds several entries; their conditions need not be identical. Equal values may be shown once. Among all 390,000 compounds or so, about 820 (0.21%) were called active. Roughly 3% stayed inconclusive and do not appear here. The call rests on the fitted dose curve; in most records, active means well fitted inhibition curve with a large enough effect; inconclusive means small, poorly fitted or top-dose-only effect, or another doubt; inactive means no such curve, though single readings can be large or run the other way. What follows is part of a selection rich in actives, with near analogues and random picks from the rest. More than one record can exist for a structure, and the calls need not agree. Non-standard residues stand in square brackets, D forms with d. Residues, ends and D or L forms follow the SMILES beside them. Groups on a side chain read outwards from the residue. *: point of attachment. X1 = CCC(C)C(N)C1=NC(C(=O)*)CS1; Orn = NCCC[CH](N)C(=O)O
On the % scale 0 is the no-effect control and ±100 the full control effect; potency means the concentration at half of the fitted maximal effect.

Chain of Histone acetyltransferase KAT2A (Homo sapiens) (Q92830 whole entry, looked up): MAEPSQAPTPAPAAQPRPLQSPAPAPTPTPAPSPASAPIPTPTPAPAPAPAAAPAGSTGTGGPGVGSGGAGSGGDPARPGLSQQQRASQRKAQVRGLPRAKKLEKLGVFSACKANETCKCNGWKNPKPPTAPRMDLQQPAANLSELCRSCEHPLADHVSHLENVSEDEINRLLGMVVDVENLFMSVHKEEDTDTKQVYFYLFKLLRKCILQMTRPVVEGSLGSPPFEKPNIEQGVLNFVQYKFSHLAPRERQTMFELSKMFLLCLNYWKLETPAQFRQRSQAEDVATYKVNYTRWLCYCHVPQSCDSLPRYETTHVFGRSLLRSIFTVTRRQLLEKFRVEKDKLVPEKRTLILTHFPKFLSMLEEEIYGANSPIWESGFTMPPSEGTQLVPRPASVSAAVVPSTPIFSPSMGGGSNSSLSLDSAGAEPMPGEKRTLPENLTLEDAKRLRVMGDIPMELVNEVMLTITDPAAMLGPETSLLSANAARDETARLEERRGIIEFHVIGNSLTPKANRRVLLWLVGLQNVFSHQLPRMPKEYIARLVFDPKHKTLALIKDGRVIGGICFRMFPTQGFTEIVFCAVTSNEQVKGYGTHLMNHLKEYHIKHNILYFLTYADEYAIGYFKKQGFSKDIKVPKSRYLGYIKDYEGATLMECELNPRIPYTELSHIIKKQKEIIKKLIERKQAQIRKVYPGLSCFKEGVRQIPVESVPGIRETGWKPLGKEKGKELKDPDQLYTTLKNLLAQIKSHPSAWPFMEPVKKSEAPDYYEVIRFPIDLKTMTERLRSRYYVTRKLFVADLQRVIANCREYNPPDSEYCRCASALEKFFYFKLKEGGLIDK

This assay has as its target Histone acetyltransferase KAT2A (Homo sapiens) (UniProt Q92830). The assay is described as follows: qHTS Assay for Inhibitors of GCN5L2. The settings on record: GCN5L2 HAT assay, ThioGlo1 CoA-SH fluorescence; series mostly up to 58.9 µM; activity change, negative = inhibition: at the top concentration. The source says: Histone acetyltransferase (HAT) enzymes transfer a […] group from acetyl-coenzyme A to the epsilon-amino group of conserved lysine residues of N-terminal histone tails. Acetylation results in charge neutralization of this positively charged amino acid, decreasing interactions with the […] backbone and making the DNA more accessible for transcription. HATs have been recognized as an emerging drug target for treatment of cancer, diabetes, asthma, chronic obstructive pulmonary disease, cardiac disease, and viral infection. Protein identified with HAT activity include the […] like 2 (GCN5L2, a.ka. Histone acetyltransferase KAT2A) which acetylates histone H3 at Lys9, 14, 18, 13, and to lesser extent histones H4 and H2B. This activates transcription of the gene by modulating chromatin structure and installing the acetyllysine recognition mark for bromodomain-containing coactivator proteins.
A quantitative high throughput screen was developed to identify small molecule inhibitors. The assay is based on the principle that it measures formation of reduced CoA with the pro-fluorescent maleimide derivative ThioGlo1 that becomes fluorescent upon reaction with the free thiol of CoA.
A large number of artifacts are expected in this primary screen, compounded by the assay format (fluorescent artifacts) and by the high top concentration tested for each substance. This BioAssay data deposition should be used with caution, and counterscreen and secondary assay validation is essential since very few actives from the primary screen are expected to be true inhibitors of GCN5L2.
[2] Yasgar, et al. Compound Management for Quantitative High-Throughput Screening. JALA. 2008 Apr;13(2):79-89.
[3] Inglese, et al. Quantitative high-throughput screening: a titration-based approach that efficiently identifies biological activities in large chemical libraries. Proc Natl Acad Sci. 1;103(31):11473-8. 2006. PMID: 16864780
NIH Molecular Libraries Probe Production Network [MLPCN]
NIH Chemical Genomics Center [NCGC]
Structural Genomics Consortium (SGC)
To each well of a 1,536w plate, 3ul of GCN5L2 (final concentration 20nM, in 50mM HEPES, 0.1mM EDTA (pH 7.5), 0.01% Tween-20 buffer) are added using a Kalypsys dispenser. Only buffer is added to some wells as a control. A Kalypsys pin-tool transferred 23nl of library compound solution in DMSO to each well, as well as the control inhibit garcinol. . Following a 15 min incubation of enzyme with compounds at room temperature, 1ul mixture of ThioGlo1 (50uM final), H3(1-25) peptide (75uM final), and Acetyl-CoA (70uM final) is added. Plates are read immediately on the ViewLux (PerkinElmer) (Ex340nm/Em540nm) for a 0 min read, incubated for 20 min at room temperature, and read again on the ViewLux with the same settings. The initial read was carried out to identify compounds that are potentially fluorescent.
On the technique in general: qHTS replaces the single test concentration by a dilution series.
`COCC(=O)N1CCC2(CCCN(c3ccccc3)C2)CC1`: the “activity change, negative = inhibition” value was 3.62% (inactive).
Take `CCOC(=O)C1C/C(=C\C(C)=O)c2cccc(C(F)(F)F)c2O1` (stereo not drawn): the “activity change, negative = inhibition” value was 8.45% [at 88.6 µM] (inactive).
As to `O=C(Nc1cccc(F)c1)N1CC2(CCN(C(=O)c3cnccn3)CC2)C1`, the “activity change, negative = inhibition” value is -0.477% (inactive).
Consider `COCCNC(=O)Nc1ccc2nc(-c3ccco3)c(-c3ccco3)nc2c1`, for which the Potency is 17.8 µM (active).
`Cc1nc2cnc(N3CCN(C)CC3)nc2n(CCC#N)c1=O`: the “activity change, negative = inhibition” value is -21% (inactive).
For the compound `FC(F)(F)C1CCCN(c2nsc3ccccc23)C1` (stereo not drawn), the Potency is 2.82 µM (active).
Turning to `CCOC(=O)C1=C(C)Nc2sc(C(=O)c3ccc(Br)cc3)c(N)c2C1c1ccc(C(=O)OC)cc1` (stereo not drawn), the “activity change, negative = inhibition” value was -19.5% (inactive).
Take `O=C(c1ccncc1)N1CCC2(CCN(Cc3cc(C(F)(F)F)cc(C(F)(F)F)c3)CC2)CC1`: the “activity change, negative = inhibition” value is -0.448% (inactive).
For the compound `C[C@H]1CCC[C@@]2(C)CCCC[C@]12O`, the “activity change, negative = inhibition” value is -21.9% (inactive).
Same read-out and setting: for `CCC(C)C(N)C1=NC(C(=O)NC(CC(C)C)C(=O)NC(CCC(=O)O)C(=O)NC(C(=O)NCCCCC2NC(=O)C(CC(N)=O)NC(=O)C(CC(=O)O)NC(=O)C(Cc3cnc[nH]3)NC(=O)C(Cc3ccccc3)NC(=O)C(C(C)CC)NC(=O)C(CCCN)NC2=O)C(C)CC)CS1` (stereo not drawn) (cyclo(DNK([Ile-Glu-Leu-X1])[Orn]IFH); configuration not given here) the value was 12.2% (inactive); for `Oc1ccc(Cl)c2c1CCC2`, -11.3% (inactive).
Same read-out and setting: the figure for `Cc1nc2cnc(N3CCN(C)CC3)nc2n(C[C@H]2CCCO2)c1=O` is -20.2% (inactive).
Take `O=C(c1ccncc1)N1CCC2(CCCN(C(c3ccccc3)c3ccccc3)C2)CC1`: the “activity change, negative = inhibition” value is -12.2% (inactive).
Regarding `CC[C@H](C)[C@H](NC(=O)[C@H](CCCNC(=N)N)NC(=O)[C@H](CCCNC(=N)N)NC(=O)[C@H](CC(C)C)NC(=O)[C@H](Cc1ccccc1)NC(=O)CNC(=O)CNC(=O)[C@@H](N)Cc1ccc(O)cc1)C(=O)N[C@@H](CCCNC(=N)N)C(=O)N1CCC[C@H]1C(=O)N[C@@H](CCCCN)C(=O)N[C@@H](CC(C)C)C(=O)N[C@@H](CCCCN)C(=O)N[C@@H](Cc1c[nH]c2ccccc12)C(=O)N[C@@H](CC(=O)O)C(=O)N[C@@H](CC(N)=O)C(=O)N[C@@H](CCC(N)=O)C(=O)O`, the “activity change, negative = inhibition” value was 21.9% (inactive).
Still for that read-out and setting: for `CC1(C)C=CC(=O)[C@]2(C)C1CC(=O)[C@]1(C)C2CC[C@@]2(C)C(c3ccoc3)OC(=O)C3OC321` (stereo partly drawn) the value was 23.3% (inactive).
For the compound `O=C(c1ccc(S(=O)(=O)N2CCCC2)cc1)N1CCN(c2ccccc2F)CC1`, the “activity change, negative = inhibition” value is -15.7% (inactive).
Consider `CCc1nc(-c2cc(S(=O)(=O)N3CCN(c4ccc(OC)cc4)CC3)ccc2OC)no1`, for which the Potency is 25.1 µM (active).
As for `C=C1C(=O)C23C(O)C1CCC2[C@]12COC3(O)C(O)C1C(C)(C)CC[C@H]2O` (stereo partly drawn), the “activity change, negative = inhibition” value is -7.65% (inactive).
Same read-out and setting: for `CC(C)[C@H]1CC[C@@H](C)C[C@H]1O` the value was 5.9% [at 0.501 µM] (inactive).
In the case of `CCCCC/C=C\C/C=C\CCCCCCCCCC(=O)O`, the “activity change, negative = inhibition” value was -12.3% (inactive).
As to `NCCCCC(N)C(=O)O` (stereo not drawn), the Potency result is “inactive”.
For `CNc1ncnc2ccc(-c3cccc(NS(C)(=O)=O)c3)cc12`, the “activity change, negative = inhibition” value is -6.27% (inactive).
Same read-out and setting: for `O=C1C(c2ccccn2)=[N+]([O-])c2ccccc21` the value was -19% (inactive); for `COC(=O)c1sc2[nH]c(=S)n(N)c(=O)c2c1C`, -14.2% (inactive).
As to `COc1ccccc1CCn1c(=O)c(-c2cn(C)c3ccccc23)nc2cncnc21`, the “activity change, negative = inhibition” value was -1.86% (inactive).
Still for that read-out and setting: the figure for `O=C(Oc1cc(OC(=O)c2ccccc2)c2c(c1)OC(c1ccc(OC(=O)c3ccccc3)c(OC(=O)c3ccccc3)c1)[C@@H](OC(=O)c1ccccc1)C2)c1ccccc1` (stereo partly drawn) is 6.73% (inactive).
Same read-out and setting: the figure for `CC1O[C@@H](Oc2c(-c3ccc(O)c(O)c3)oc3cc(O)cc(O)c3c2=O)C(O)C(O)C1O` (stereo partly drawn) is 10.8% (inactive); for `COc1ccc(CNc2ncncc2-c2ccccc2OC)c(OC)c1` it is -13.3% (inactive); for `CC(=O)N1CCN(C(=O)c2cc(-c3ccc(Cl)s3)nc3ccccc23)CC1` it is -8.36% (inactive).
In the case of `O=C(c1csnn1)N1CCC2(CC1)CN(c1ncccn1)C2`, the “activity change, negative = inhibition” value was -3.32% (inactive).
Still for that read-out and setting: for `COc1c2c(cc3occ(-c4ccc5c(c4)OCO5)c(=O)c13)OC(C)(C)C=C2` the value was -15.3% (inactive).
For the compound `O=c1cc(-c2ccccc2)n2c(SCc3ccccc3)nnc2[nH]1`, the “activity change, negative = inhibition” value was -22.5% (inactive).
With `C=C(C)C1CC=C(C)C(O)C1` (stereo not drawn), the “activity change, negative = inhibition” value was 6.72% (inactive).
For the compound `Cc1cc2oc(=O)cc(-c3ccccc3)c2c(C)c1/C=C/c1ccc(F)cc1`, the “activity change, negative = inhibition” value is 7.85% [at 88.6 µM] (inactive).
As for `Cc1cc2nn(-c3ccc(Cl)cc3)nc2cc1NC(=O)C(C)C`, the “activity change, negative = inhibition” value was 0.272% (inactive).
Same read-out and setting: the figure for `CC(N)(C(=O)O)c1ccc(-c2nn[nH]n2)cc1` (stereo not drawn) is 2.68% (inactive).
Consider `CC(=O)N1CCN(C(=O)c2cc(-c3ccc(C)o3)nc3ccccc23)CC1`, for which the Potency is 20 µM (active).
Take `C=C1/C(=C\C=C2\CCCC3(C)C2CCC3C(C)/C=C/C(O)C2CC2)CC(O)CC1O` (stereo not drawn): the “activity change, negative = inhibition” value is -17% (inactive).
Consider `O=C(Nc1ccc(O)cc1)c1ccccc1O`, for which the “activity change, negative = inhibition” value is -15.8% (inactive).
With `COc1ccc(CC(N)C(=O)NC2C(O)[C@H](n3cnc4c(N(C)C)ncnc43)O[C@@H]2CO)cc1` (stereo partly drawn), the “activity change, negative = inhibition” value is 4.59% (inactive).
Same read-out and setting: the figure for `O=C(O)CCC(=O)O` is 21.2% (inactive); for `FC(F)(F)Oc1ccc(-c2cn3cccnc3n2)cc1` it is -8.87% (inactive).
The same measure, in the same setting: for `COc1cccc(Cn2c(=O)cnc3cncnc32)c1` the value was -10.4% (inactive); for `COC(=O)N1CCC2(CCCN(c3ccncc3)C2)CC1`, -8.99% (inactive).
On to `CC(C)[C@@H]1NC(=O)[C@H](Cc2ccccc2)NC(=O)[C@@H](CC(=O)O)NC(=O)CNC(=O)[C@H](CCCNC(=N)N)NC1=O`, for which the “activity change, negative = inhibition” value is 10.5% (inactive).
Turning to `O=C1OCCN1C(=O)[C@H]1[C@H](c2ccc(Cl)cc2)C(c2cccc(Cl)c2)=NN1c1ccc(Br)cc1`, the Potency result is “inactive and 12.6 µM (active)”.
Same read-out and setting: the entry for `Cc1ccc(S(=O)(=O)N2CCCCC2)cc1NC(=O)c1cccnc1` is “inactive”.
Regarding `CCC(CCC(C)C1CCC2C3CC=C4CC(O)CC[C@@]4(C)C3CC[C@@]12C)C(C)C` (stereo partly drawn), the Potency result is “inactive”.
For `O=C(Cc1ccccc1)Nc1c(C(=O)N2CCCCCC2)cnn1-c1ccccc1`, the Potency entry was “inactive”.
As to `CC(O)COc1ccccc1` (stereo not drawn), the “activity change, negative = inhibition” value was -19.1% (inactive).
Turning to `O=c1[nH]c(=S)[nH]c2[nH]c(=S)[nH]c12`, the Potency was 4.47 µM (active) and 3.55 µM (active).
As to `CC(=O)NC(=O)c1ccccc1O`, the “activity change, negative = inhibition” value was -2.65% (inactive).
For `COc1ccc(N2CCN(S(=O)(=O)c3ccc4c(c3)NC(=O)C(C)C(=O)N4)CC2)cc1` (stereo not drawn), the “activity change, negative = inhibition” value is -3.08% (inactive).
